Data published in PubChem BioAssay AID652010 (The Scripps Research Institute Molecular Screening Center, 2013).
About 4,100 (1.1%) of roughly 370,000 compounds were called active. This excerpt belongs to a sample that is enriched for actives. A number with no mark means an inactive call.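 The calls were made as follows: active = inhibition above the mean over all tested compounds plus 3 SD (cut at about 3.6% in these data); inactive = the rest.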

Experiment: DAX1 (NR0B1) inhibitors on StAR promoter, primary screen, cell-based, luminescence, SF-1 (NR5A1), full-length DAX-1 (AID 652010);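 also: 0% = DAX-1 cells with DMSO and 100% = cells lacking DAX-1 with DMSO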
Conditions: HEK293T StAR-luciferase reporter, SF-1/DAX-1 repression relief; at 6.8 µM; stronger effect = higher value

SMILES | inhibition
Cc1nc2nc(C)c(CCC(=O)N3CCC4(CC3)OCCO4)c(C)n2n1 | 0.57%
Cc1ccccc1CCC[C@@H](CC1CCCCC1)CN(C)C(=O)Oc1ccccc1 | -0.86%
COc1ccc2c(c1)NP(=S)(c1ccccc1)N2 (stereo not given) | 6.3% (active)
Cc1c(Oc2cc(NN3CCCCC3)c([N+](=O)[O-])cc2[N+](=O)[O-])cccc1[N+](=O)[O-] | 0.11%
CC(=O)N1CN2CN(C(C)=O)CC(C(=O)c3ccc(Br)cc3)(C2)C1 | 0.07%
CCOc1cccc(=NC2CCCCC2)c2c(C)[nH]c(C)c12 | -0.76%
C[C@]12CCC3C(CC[C@H]4[C@H](O)[C@H](O)CC[C@]34C)C1CCC2=O (stereo not given in full) | -0.89%
c1cncc(CNC2=NCCC2)c1 | 0.16%
COP(=O)(Sc1ccccc1)C(Cc1ccccc1)NC(=O)OCc1ccccc1 (stereo not given) | -2.01%
Cc1cc(C)c2c(c1)NP(=S)(c1ccccc1)N2 (stereo not given) | 4.45% (active)
